Reference: PubChem BioAssay (Tox21)
Inconclusive results are not listed. Entries that show only a call come without a potency. Some compounds were tested as several samples or in several runs, with calls that do not always agree. The source made the active and inactive calls. Unless noted, calls come from the whole dose curve; as a rule, active = well fitted curve in the direction sought with a large enough effect in the repeat runs; inconclusive = weak or mixed curves; inactive = no such curve, though single readings can be large; an effect the other way counts as inactive or inconclusive.

How the values were obtained:
[1] = qHTS assay to identify small molecule agonists of the estrogen receptor beta (ER-beta) signaling pathway - cell viability counter screen (AID 1259380); note: nearly all actives have a fitted effect of over 30% in size
In short: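 Compounds dissolved in DMSO were pin-transferred onto ER-beta-UAS-bla HEK293T cells that had settled 6 hr, and exposure ran 16 hr at 37C. Following the reporter read, CellTiter-Glo luminescence after 30 min at room temperature indicated cytotoxicity.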

[2] = molecular target: Androgen receptor (Homo sapiens) (UniProt P10275); assay: qHTS assay to identify small molecule agonists of the androgen receptor (AR) signaling pathway in the presence of an antagonist (AID 1259381; calls by dose curve; note: nearly all actives have a fitted effect of over 15% in size)
In short: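 Plated MDA-kb2 cells (3,000/well) were pre-incubated 5hr, given nilutamide (3.0uM final) or buffer, then dosed with compounds in DMSO at 15 concentrations. Luciferase activity was quantified by luminescence after 16hr at 37C.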

[3] = qHTS assay to identify small molecule antagonists of the estrogen receptor beta (ER-beta) signaling pathway - cell viability counter screen (AID 1259382);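 note: HEK293T cells carrying ER-beta-UAS-bla reporter stimulated with estradiol; series mostly up to about 92 µM; nearly all actives have a fitted effect of over 55% in size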
In short: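 CellTiter-Glo ATP luminescence measured after the LiveBLAzer read in the same wells; ER-beta-UAS-bla HEK293T cells, 16 hr compound treatment with 1nM 17-beta-estradiol agonist at 37C, 5% CO2.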

[4] = molecular target: Estrogen receptor (Homo sapiens) (UniProt P03372); assay: qHTS assay to identify small molecule agonists of the estrogen receptor alpha (ER-alpha) signaling pathway in the presence of an antagonist (AID 1259383; calls by dose curve; note: top concentration of the series differs between compounds; nearly all actives have a fitted effect of over 15% in size)
In short: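 Luminescent ERE-luciferase reporter, VM7Luc4E2 cells (endogenous ER-alpha); 10.0nM ICI-182,780 final; 15-point compound titration; 22hr at 37C; ONE-Glo, 30min RT.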

[5] = qHTS assay to identify small molecule agonists of the estrogen receptor alpha (ER-alpha) signaling pathway in the presence of an antagonist - cell viability counter screen (AID 1259386);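 note: cells exposed to compounds for 22 h at 37 °C before the viability read; nearly all actives have a fitted effect of over 30% in size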; note: potency is the fitted concentration of half-maximal effect
In short: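 Using estrogen-depleted VM7Luc4E2 cells, the 15-concentration compound series was applied together with 10.0nM ICI-182,780 and incubated 22hr at 37C/5% CO2. Cell viability was then scored by CellTiter-Fluor.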

[6] = molecular target: Progesterone receptor (Homo sapiens) (UniProt P06401); assay: qHTS assay to identify small molecule agonists of the progesterone receptor (PR) signaling pathway (AID 1346784; calls by dose curve; note: nearly all actives have a fitted effect of over 30% in size)
In short: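 Using charcoal-stripped serum (2%) to limit endogenous steroids, PR-UAS-bla HEK 293T cells received compounds for 16 hr at 37C after 6 hr plating; beta-lactamase FRET fluorescence was recorded following 2 hr substrate loading at room temperature.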

[7] = molecular target: Progesterone receptor (Homo sapiens) (UniProt P06401); assay: qHTS assay to identify small molecule antagonists of the progesterone receptor (PR) signaling pathway (AID 1346795; active = well fitted inhibition curve with a large enough effect in the signal ratio in the repeat runs, not every such curve was filed as active; the % refers to the signal ratio)
In short: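 Inhibition of R5020-induced (1 nM final) beta-lactamase reporter signal in PR-UAS-bla HEK293T cells was scored by FRET fluorescence after overnight (16 hr) compound treatment.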

[8] = qHTS assay to identify small molecule antagonists of the progesterone receptor (PR) signaling pathway - cell viability counter screen (AID 1346798); note: series mostly up to about 92 µM; nearly all actives have a fitted effect of over 50% in size
In short: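 ATP content as viability readout: CellTiter-Glo luminescence, 30 min room temperature, in PR-UAS-bla HEK293T cells after 16 hr compound/R5020 treatment at 37C and 5% CO2.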

[9] = qHTS assay to identify small molecule agonists of the progesterone receptor (PR) signaling pathway - cell viability counter screen (AID 1346799; calls by dose curve; note: nearly all actives have a fitted effect of over 45% in size)
In short: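 Cytotoxicity in PR-bla HEK293T cells: 16 h compound, 37C; CellTiter-Glo added post-FRET read; luminescence after 30 min RT.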

[10] = qHTS assay to identify small molecule antagonists of the TGF-beta/Smad signaling pathway - cell viability counter screen (AID 1346824); note: nearly all actives have a fitted effect of over 50% in size
In short: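 SBE-bla HEK 293T cells, incubated overnight, then compound plus 0.25 ng/mL TGF-beta1 (stock added) for 5 hr at 37 C. Viability was read in the same wells by CellTiter-Glo luminescence after 30 min at room temperature.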

[11] = qHTS assay to identify small molecule agonists of the TGF-beta/Smad signaling pathway - cell viability counter screen (AID 1346829); note: top concentration of the series differs between compounds; nearly all actives have a fitted effect of over 45% in size
In short: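 Tox21 qHTS format: SBE-bla HEK 293T cells treated with DMSO-dissolved compounds for 5 hr; CellTiter-Glo luminescence after 30 min at room temperature.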

[12] = qHTS assay to identify small molecule agonists of the TGF-beta/Smad signaling pathway (AID 1346859; active = well fitted activation curve with a large enough effect in the signal ratio in the repeat runs, not every such curve was filed as active; the % refers to the signal ratio; note: series mostly up to about 77 µM)
In short: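 Stable Smad binding element-beta-lactamase HEK 293T cells; 5 hr compound exposure at 37 C under 5% CO2; 2 hr room-temperature substrate step; fluorescence excited at 405 nm, collected at 460 nm and 530 nm.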

[13] = molecular target: Thyrotropin-releasing hormone receptor (Homo sapiens) (UniProt P34981); assay: qHTS assay to identify small molecule antagonists of the thyrotropin-releasing hormone receptor (TRHR) signaling pathway (AID 1346877; active = well fitted inhibition curve with a large enough effect in the repeat runs, not every such curve was filed as active; note: series mostly up to about 51 µM)
In short: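 Calcium signal in dye-loaded TRHR/HEK293 cells; compounds added 5 min before TRH (1 nM final); fluorescence monitored 3 min at 1 s steps.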

[14] = molecular target: Thyrotropin-releasing hormone receptor (Homo sapiens) (UniProt P34981); assay: qHTS assay to identify small molecule agonists of the thyrotropin-releasing hormone receptor (TRHR) signaling pathway (AID 1346891; calls by dose curve;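 note: HEK293 cells expressing TRHR with calcium dye readout; series mostly up to about 58 µM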)
In short: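 In 1536-format, 1500 TRHR-Hek293 cells per well grew 18 h, took up calcium dye for 2 h at 37 °C, received compound, and were read kinetically; 15-point titrations, triplicates.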

[15] = Human pregnane X receptor (PXR) small molecule agonists, qHTS cell viability counter screen (AID 1346977); note: nearly all actives have a fitted effect of over 50% in size; note: potency is the fitted concentration of half-maximal effect
In short: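 Readout is CellTiter-Fluor fluorescence from PXR-Luc HepG2 cells. Plated cells rested 5hr, then were treated with compounds for 24hr at 37C and 5% CO2, with reagent present during the last hour.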

[16] = Caspase-3/7 induction in HepG2 cells by small molecules, qHTS assay (AID 1346978); note: nearly all actives have a fitted effect of over 15% in size
In short: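 Wild-type HepG2 cells, 2,000/well, settled 5 hr at 37 C and 5% CO2, then compound-treated for 17 hr; caspase-3/7 activity read by luminescent Caspase-Glo 3/7 after 30 min at room temperature.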

[17] = Caspase-3/7 induction in CHO-K1 cells by small molecules, qHTS assay (AID 1346980); note: nearly all actives have a fitted effect of over 15% in size
In short: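 Wild-type CHO-K1 cells exposed to compounds for 17hr at 37 C, 5% CO2. Caspase-3/7 activity then measured by Caspase-Glo 3/7 luminescence after 30min at room temperature.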

[18] = qHTS assay to identify small molecule agonists or antagonists of the thyroid stimulating hormone receptor (TSHR) signaling pathway - wild type cell line counter screen (AID 1259384; calls by dose curve)
In short: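 Wild-type Hek293 cells, 800/well, 18 h at 37C, then compound with Ro20-1724 for 30 min RT. cAMP by HTRF (cAMP-d2/anti-cAMP cryptate), 1 h RT, fluorescence read. 15 concentrations, triplicates.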

[19] = molecular target: Thyrotropin receptor (Homo sapiens) (UniProt P16473); assay: qHTS assay to identify small molecule antagonists of the thyroid stimulating hormone receptor (TSHR) signaling pathway (AID 1259385; calls by dose curve; note: nearly all actives have a fitted effect of over 20% in size)
In short: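 TSHR-HEK293 cells (800/well) plated 18 h, then compounds with Ro20-1724 and TSH at 1.5 ng/mL final, 30 min at room temperature. cAMP quantified by HTRF (cAMP-d2/anti-cAMP-cryptate, 1 h); 15 concentrations in triplicate.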

[20] = Caspase-3/7 induction in CHO-K1 cells by small molecules, qHTS cell viability counter screen (AID 1346979); note: nearly all actives have a fitted effect of over 35% in size
In short: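 To flag cytotoxic compounds, treated CHO-K1 wild-type cells were given CellTiter-Fluor at 16hr and read fluorescently after 1hr at 37C; the caspase-3/7 luminescence was measured in these same wells.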

Sequence of Thyrotropin-releasing hormone receptor (Homo sapiens) (P34981 whole entry, looked up): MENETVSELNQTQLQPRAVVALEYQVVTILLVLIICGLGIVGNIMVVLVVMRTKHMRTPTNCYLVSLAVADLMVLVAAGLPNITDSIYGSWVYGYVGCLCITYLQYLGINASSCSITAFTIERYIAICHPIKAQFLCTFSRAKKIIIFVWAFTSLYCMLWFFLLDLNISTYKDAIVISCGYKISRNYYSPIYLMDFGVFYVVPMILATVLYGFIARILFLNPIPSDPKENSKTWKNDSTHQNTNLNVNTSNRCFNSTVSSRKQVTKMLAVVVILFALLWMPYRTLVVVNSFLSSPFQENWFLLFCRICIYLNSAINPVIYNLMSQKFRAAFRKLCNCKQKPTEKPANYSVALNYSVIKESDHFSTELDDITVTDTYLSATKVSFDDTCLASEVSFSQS
Sequence of Thyrotropin receptor (Homo sapiens) (P16473 whole entry, looked up): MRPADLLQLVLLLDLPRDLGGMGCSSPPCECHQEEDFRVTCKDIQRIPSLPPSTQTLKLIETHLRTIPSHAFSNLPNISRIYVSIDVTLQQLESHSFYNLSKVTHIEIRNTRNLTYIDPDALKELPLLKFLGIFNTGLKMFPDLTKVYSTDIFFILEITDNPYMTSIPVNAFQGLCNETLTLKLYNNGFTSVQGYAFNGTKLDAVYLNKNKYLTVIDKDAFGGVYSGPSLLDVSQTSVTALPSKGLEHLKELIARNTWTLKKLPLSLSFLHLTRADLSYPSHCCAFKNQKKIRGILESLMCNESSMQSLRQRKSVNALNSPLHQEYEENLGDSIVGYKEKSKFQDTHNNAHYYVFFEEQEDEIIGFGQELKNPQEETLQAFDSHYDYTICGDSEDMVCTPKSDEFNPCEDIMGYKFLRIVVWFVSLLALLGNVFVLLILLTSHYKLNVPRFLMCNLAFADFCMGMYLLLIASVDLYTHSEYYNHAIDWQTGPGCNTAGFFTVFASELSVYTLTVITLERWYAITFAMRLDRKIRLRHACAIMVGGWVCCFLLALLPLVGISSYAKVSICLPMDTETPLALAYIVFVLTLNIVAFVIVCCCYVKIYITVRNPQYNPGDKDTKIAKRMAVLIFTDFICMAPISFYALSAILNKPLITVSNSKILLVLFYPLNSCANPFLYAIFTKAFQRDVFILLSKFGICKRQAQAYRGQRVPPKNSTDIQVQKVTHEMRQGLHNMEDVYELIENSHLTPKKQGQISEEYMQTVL
Sequence of Estrogen receptor (Homo sapiens) (P03372 whole entry, looked up): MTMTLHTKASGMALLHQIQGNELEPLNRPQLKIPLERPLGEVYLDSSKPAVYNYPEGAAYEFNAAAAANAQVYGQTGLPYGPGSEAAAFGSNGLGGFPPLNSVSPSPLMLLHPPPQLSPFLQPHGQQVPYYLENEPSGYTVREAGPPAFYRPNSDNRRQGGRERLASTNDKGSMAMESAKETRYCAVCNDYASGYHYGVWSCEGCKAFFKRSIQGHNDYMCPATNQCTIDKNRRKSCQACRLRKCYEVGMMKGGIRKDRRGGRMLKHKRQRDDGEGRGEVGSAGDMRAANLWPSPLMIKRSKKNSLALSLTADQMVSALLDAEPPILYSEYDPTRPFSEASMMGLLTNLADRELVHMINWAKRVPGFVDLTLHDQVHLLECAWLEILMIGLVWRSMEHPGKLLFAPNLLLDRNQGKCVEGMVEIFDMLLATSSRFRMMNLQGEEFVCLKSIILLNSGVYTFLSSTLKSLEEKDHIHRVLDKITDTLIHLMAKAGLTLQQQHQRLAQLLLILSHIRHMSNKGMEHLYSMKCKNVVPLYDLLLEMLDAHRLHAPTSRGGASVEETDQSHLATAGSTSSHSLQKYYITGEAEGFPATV
Sequence of Progesterone receptor (Homo sapiens) (P06401 whole entry, looked up): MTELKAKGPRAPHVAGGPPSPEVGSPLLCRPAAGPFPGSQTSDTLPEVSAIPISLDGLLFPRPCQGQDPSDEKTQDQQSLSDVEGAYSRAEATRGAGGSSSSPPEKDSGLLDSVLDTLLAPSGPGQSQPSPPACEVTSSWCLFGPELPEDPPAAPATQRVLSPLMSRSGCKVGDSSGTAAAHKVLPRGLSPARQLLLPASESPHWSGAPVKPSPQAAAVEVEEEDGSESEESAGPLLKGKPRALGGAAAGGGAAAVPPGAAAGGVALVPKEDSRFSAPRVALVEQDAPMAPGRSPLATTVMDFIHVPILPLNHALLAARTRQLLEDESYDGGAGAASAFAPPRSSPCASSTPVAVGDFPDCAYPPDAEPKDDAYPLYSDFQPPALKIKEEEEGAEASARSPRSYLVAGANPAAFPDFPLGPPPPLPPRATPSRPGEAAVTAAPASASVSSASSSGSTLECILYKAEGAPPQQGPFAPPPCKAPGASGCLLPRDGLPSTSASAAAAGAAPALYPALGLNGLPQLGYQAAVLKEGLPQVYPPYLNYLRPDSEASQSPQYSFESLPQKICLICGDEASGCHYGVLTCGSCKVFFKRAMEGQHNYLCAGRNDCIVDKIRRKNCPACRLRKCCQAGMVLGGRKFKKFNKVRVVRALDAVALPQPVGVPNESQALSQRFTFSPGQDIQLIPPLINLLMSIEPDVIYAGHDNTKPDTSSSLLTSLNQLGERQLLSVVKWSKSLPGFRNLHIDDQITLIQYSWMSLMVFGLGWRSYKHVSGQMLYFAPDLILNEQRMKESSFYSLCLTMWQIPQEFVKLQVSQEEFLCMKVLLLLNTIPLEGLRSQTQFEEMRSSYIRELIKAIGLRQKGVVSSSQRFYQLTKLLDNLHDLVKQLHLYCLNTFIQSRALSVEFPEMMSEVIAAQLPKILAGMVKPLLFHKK
Sequence of Androgen receptor (Homo sapiens) (P10275 whole entry, looked up): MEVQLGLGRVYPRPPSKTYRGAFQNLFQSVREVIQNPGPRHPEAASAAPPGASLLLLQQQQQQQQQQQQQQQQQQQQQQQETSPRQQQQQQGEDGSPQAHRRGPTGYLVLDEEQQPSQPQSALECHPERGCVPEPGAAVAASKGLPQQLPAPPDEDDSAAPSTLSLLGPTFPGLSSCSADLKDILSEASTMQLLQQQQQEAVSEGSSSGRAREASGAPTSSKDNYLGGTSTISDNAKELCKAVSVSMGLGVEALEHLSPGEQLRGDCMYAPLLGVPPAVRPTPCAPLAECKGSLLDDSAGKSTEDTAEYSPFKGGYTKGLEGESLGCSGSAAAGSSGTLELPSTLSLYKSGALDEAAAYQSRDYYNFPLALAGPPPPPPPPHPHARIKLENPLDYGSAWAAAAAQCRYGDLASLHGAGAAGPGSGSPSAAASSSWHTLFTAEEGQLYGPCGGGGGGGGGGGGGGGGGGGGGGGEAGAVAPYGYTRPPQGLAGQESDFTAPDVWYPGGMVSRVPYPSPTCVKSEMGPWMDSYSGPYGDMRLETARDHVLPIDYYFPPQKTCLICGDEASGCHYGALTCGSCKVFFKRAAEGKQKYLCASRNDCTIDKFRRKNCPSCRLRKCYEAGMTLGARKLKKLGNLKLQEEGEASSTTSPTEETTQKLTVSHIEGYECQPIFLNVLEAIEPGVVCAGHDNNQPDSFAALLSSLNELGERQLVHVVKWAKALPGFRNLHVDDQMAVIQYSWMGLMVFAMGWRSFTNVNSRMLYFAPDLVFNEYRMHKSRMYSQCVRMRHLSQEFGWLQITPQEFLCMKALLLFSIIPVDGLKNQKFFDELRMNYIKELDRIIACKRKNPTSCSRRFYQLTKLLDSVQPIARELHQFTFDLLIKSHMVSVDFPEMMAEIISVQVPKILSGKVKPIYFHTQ

Compound	Potency [1]	Potency [2]	Potency [3]	Potency [4]	Potency [5]	Potency [6]	Potency [7]	Potency [8]	Potency [9]	Potency [10]	Potency [11]	outcome [12]	Potency [13]	outcome [14]	Potency [15]	Potency [16]	outcome [17]	outcome [18]	Potency [19]	Potency [20]
CC(c1cc2ccccc2s1)N(O)C(N)=O (stereo not drawn)	inactive	inactive	inactive	inactive	inactive	inactive	inactive	inactive	inactive	inactive	inactive	inactive	inactive	inactive	inactive	inactive	inactive			
O=C(O)c1ccccc1C(c1ccc(O)cc1)c1ccc(O)cc1	inactive	inactive	inactive	inactive	inactive	inactive	inactive	inactive	inactive	inactive	inactive	inactive	inactive	inactive	inactive	inactive	inactive	inactive	inactive	inactive
C[Si](O[Si](C)(C)C)O[Si](C)(C)C	inactive	inactive	inactive		inactive	inactive	inactive	inactive	inactive	inactive	inactive	inactive	inactive	inactive	inactive	inactive	inactive	inactive		
O=C(O)c1cc(O)c(O)c(O)c1	inactive		inactive	inactive	55 µM (active)	inactive	inactive	inactive	inactive	inactive	inactive	inactive	inactive	inactive	49 µM (active) and inactive	inactive	inactive	inactive	inactive	
CC1CCC(C(C)C)C(O)C1 (stereo not drawn)	inactive	inactive	inactive		inactive	inactive	inactive	inactive	inactive	inactive	inactive	inactive	inactive	inactive	inactive	inactive	inactive		inactive	inactive
c1ccc(OCCOc2ccccc2)cc1	inactive		inactive	inactive	inactive	inactive	inactive	inactive	inactive	inactive	inactive	inactive			inactive	inactive	inactive	inactive	inactive	
CC(C)(N)CO	inactive		inactive	inactive	inactive	inactive	inactive	inactive	inactive	inactive	inactive	inactive	inactive	inactive	inactive	inactive	inactive	inactive	inactive	inactive
O=c1[nH]c(=O)n([C@H]2C[C@H](O)[C@@H](CO)O2)cc1Br	inactive		inactive	inactive	inactive	inactive	inactive	inactive	inactive	inactive	inactive	inactive	inactive	inactive	inactive	inactive	inactive	inactive		inactive
